Structures are written as SMILES. About 14,000 (4.5%) of roughly 310,000 compounds showed an effect of 50% or more. Effects have a minus sign here. Many of the other results were omitted from the sample, so strong results are more common in it than they were.
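Note: peak tail current of the secondary pulse compared with the same well before compound.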

The target of this assay is human ether-à-go-go-related gene (hERG) potassium channel (human, UniProt Q12809). Put plainly: primary screen, population patch clamp on CHO cells stably expressing hERG; higher = less effect of the substance.
Sequence of human ether-à-go-go-related gene (hERG) potassium channel (Q12809 whole entry, looked up): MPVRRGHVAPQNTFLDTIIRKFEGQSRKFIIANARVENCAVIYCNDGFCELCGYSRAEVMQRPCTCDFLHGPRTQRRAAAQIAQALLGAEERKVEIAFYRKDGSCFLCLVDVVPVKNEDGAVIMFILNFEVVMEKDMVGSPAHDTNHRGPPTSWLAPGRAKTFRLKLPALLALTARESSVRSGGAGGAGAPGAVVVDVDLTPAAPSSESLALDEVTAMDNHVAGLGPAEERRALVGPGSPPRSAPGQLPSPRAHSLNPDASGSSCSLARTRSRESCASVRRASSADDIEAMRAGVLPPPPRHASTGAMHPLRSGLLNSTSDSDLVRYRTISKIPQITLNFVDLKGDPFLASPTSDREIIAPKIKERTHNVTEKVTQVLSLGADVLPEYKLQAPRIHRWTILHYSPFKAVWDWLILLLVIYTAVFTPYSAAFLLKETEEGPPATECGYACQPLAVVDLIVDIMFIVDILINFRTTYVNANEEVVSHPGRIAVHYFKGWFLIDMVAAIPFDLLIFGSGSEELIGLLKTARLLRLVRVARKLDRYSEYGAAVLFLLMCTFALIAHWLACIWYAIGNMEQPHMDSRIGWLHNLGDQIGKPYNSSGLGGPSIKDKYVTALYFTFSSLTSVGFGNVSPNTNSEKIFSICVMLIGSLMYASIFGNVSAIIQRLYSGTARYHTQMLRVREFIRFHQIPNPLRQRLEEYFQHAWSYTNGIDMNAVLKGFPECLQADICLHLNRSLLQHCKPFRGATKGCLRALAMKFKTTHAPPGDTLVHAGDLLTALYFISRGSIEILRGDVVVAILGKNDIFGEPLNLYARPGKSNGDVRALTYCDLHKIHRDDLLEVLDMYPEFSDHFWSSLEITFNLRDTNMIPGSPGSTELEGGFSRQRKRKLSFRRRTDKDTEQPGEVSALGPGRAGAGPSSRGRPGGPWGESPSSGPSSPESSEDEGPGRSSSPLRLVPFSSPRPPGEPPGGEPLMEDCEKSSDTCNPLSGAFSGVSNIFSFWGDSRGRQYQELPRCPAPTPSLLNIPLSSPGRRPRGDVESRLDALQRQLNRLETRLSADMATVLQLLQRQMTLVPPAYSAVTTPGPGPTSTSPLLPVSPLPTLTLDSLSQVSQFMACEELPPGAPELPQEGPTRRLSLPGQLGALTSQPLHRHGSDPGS
Turning to `O=C(NCc1ccc2c(c1)OCO2)c1ccc(Br)cc1`, the “hERG current change (%, negative = inhibition) at 10uM” value is -19.8%.
For the molecule `O=C(O)CC/C(=N\NC(=O)CNC(=O)c1ccc(F)cc1)c1ccccc1`, the “hERG current change (%, negative = inhibition) at 10uM” value is reported as 9.42%.
`Cc1ccc2nc(-c3ccc(-c4ccccn4)s3)cn2c1`: the “hERG current change (%, negative = inhibition) at 10uM” value was -1.76%.
In the case of `CC(=O)NNC(=O)CCn1c2c(c3ccccc31)CCCC2`, the “hERG current change (%, negative = inhibition) at 10uM” value is given as 9.01%.
`S=c1[nH]c2ccc(Cl)cc2s1`: the “hERG current change (%, negative = inhibition) at 10uM” value is listed as 21.1%.
`CCCCNC(=O)c1ccc(N2CCOCC2)c(NS(=O)(=O)c2ccc(OC)cc2)c1`: the “hERG current change (%, negative = inhibition) at 10uM” value was -40.4%.
Turning to `Cn1c(=O)[nH]c(=O)c2c1nc(N1CCCC1)n2CCCSc1nnnn1-c1ccccc1`, the “hERG current change (%, negative = inhibition) at 10uM” value is reported as -13.5%.
With `O=C(NCC1CCCO1)c1onc(CSc2cccc3ccccc23)c1C(=O)O` (stereo not shown), the “hERG current change (%, negative = inhibition) at 10uM” value is 14.4%.
Consider `N#C/C(=C\c1ccc(N2CCOCC2)o1)C(=O)NCC1CCCO1` (stereo not shown), for which the “hERG current change (%, negative = inhibition) at 10uM” value is -0.262%.
Next, `CCOC(=O)c1sc(NC(=O)c2ccc(C)o2)nc1C`: -5.35%.
Consider `O=C1COc2ccc(C(=O)COC(=O)c3ncc(Cl)c(Cl)c3Cl)cc2N1`, for which the “hERG current change (%, negative = inhibition) at 10uM” value was 36.6%.
With `CSc1ccccc1C(=O)C1CCCN(Cc2ccncc2)C1` (stereo not shown), the “hERG current change (%, negative = inhibition) at 10uM” value was -41.7%.
Next, `O=C(CC(c1ccccc1)c1cc(Cl)ccc1O)N1CCCC1` (stereo not shown): -17.5%; `Cc1ccc(S(=O)(=O)/N=C(\Sc2ccccc2)c2ccccc2)cc1`: 14.1%; `COc1ccc(-c2csc(NCCc3nc4cc(Cl)c(N5CCCCC5)cc4n3CCOCCO)n2)cc1`: -10.4%.
Regarding `CN(C)CCCn1c2c(c(SCC(=O)Nc3ccc4c(c3)OCO4)nc1=O)CCC2`, the “hERG current change (%, negative = inhibition) at 10uM” value is listed as -10.7%.
For the molecule `CCN(CC)CCNC(=O)c1cn(CC)c2ccc(S(=O)(=O)N3CCc4ccccc4C3)cc2c1=O`, the “hERG current change (%, negative = inhibition) at 10uM” value is -59.4%.
Consider `O=C(CN1C(=O)C2CC=CCC2C1=O)NCC1COc2ccccc2O1` (stereo not shown), for which the “hERG current change (%, negative = inhibition) at 10uM” value is listed as 1.42%.
Next, `[N-]=[N+]=NC[C@H](Cc1ccccc1)N1CC[C@@H](OCc2ccccc2)CCC1=O`: -13.3%; `COc1ccc(C(=O)Nc2ccccc2C(=O)NC(C)C)cc1OC`: -6.82%.
Next, `Cn1cc(S(=O)(=O)N2CCCC2)cc1C(=O)NCCc1ccccc1`: -2.66%; `Cc1nc2sc(C(=O)O)c(N)c2c2c1COC(C)(C)C2`: 9.19%.
As to `CCOC(=O)C1C2C=CC3(CN(Cc4ccccc4)C(=O)C13)O2` (stereo not shown), the “hERG current change (%, negative = inhibition) at 10uM” value is on record as 13.7%.
With `O=C(CNC(=O)N1CC(=O)Nc2ccccc21)Nc1nccs1`, the “hERG current change (%, negative = inhibition) at 10uM” value came out at 12%.
`CSc1ccc(CNC(=O)C2Cc3cc(S(=O)(=O)N4CCCCC4)ccc3N2C(C)=O)cc1` (stereo not shown): the “hERG current change (%, negative = inhibition) at 10uM” value is on record as -57.1%.
As for `Cc1ccc(OCCCCN2CCCCC2)c(Br)c1.O=C(O)C(=O)O`, the “hERG current change (%, negative = inhibition) at 10uM” value is given as -62.6%.
In the case of `O=C(OCC(=O)c1ccc([N+](=O)[O-])cc1)/C(=C/c1ccc(Cl)cc1)NC(=O)c1ccccc1`, the “hERG current change (%, negative = inhibition) at 10uM” value is on record as -63.3%.
Regarding `CCC(=O)c1ccc(N2CCN(C(=O)c3cc([N+](=O)[O-])ccc3F)CC2)c(F)c1`, the “hERG current change (%, negative = inhibition) at 10uM” value was determined as -42.9%.
Regarding `O=C(c1ccc(Br)cc1)N1CCN(Cc2ccccc2)CC1`, the “hERG current change (%, negative = inhibition) at 10uM” value is listed as -52.2%.
As for `COC(=O)C1=C(c2cccc(C#N)c2)C[C@@H]2CC[C@H]1N2C(=O)N1CCOCC1`, the “hERG current change (%, negative = inhibition) at 10uM” value stood at 6.41%.
As to `CCOc1ccc(N(CC(=O)NCCc2ccc(OC)cc2)S(C)(=O)=O)cc1`, the “hERG current change (%, negative = inhibition) at 10uM” value is given as -0.0301%.
For `Cl.N=c1sccn1CC(=O)NCCc1ccc(Cl)cc1`, the “hERG current change (%, negative = inhibition) at 10uM” value is given as -26.3%.
Turning to `COc1cccc(CC(=O)Nc2ccccc2N2CCCC2)c1`, the “hERG current change (%, negative = inhibition) at 10uM” value is on record as -5.39%.
`COc1ccccc1CNC(=O)C1CC2Cn3c(nc4ccccc43)C2N1C` (stereo not shown): the “hERG current change (%, negative = inhibition) at 10uM” value turned out to be -9.34%.
Turning to `COCCNC(=O)c1cc2sc3ccccc3c2s1`, the “hERG current change (%, negative = inhibition) at 10uM” value was -8.28%.
Turning to `O=C(c1ccc(F)cc1)N1CCN(Cc2ccccc2)CC1`, the “hERG current change (%, negative = inhibition) at 10uM” value is listed as 0.241%.
For `CCOC(=O)C1CCCN(C(=O)c2ccc(Cl)cc2)C1` (stereo not shown), the “hERG current change (%, negative = inhibition) at 10uM” value was found to be 0.557%.
Turning to `CCOc1ccc2nc(N(CCCN(C)C)C(=O)c3ccc(S(=O)(=O)N4CCc5ccccc5C4)cc3)sc2c1.Cl`, the “hERG current change (%, negative = inhibition) at 10uM” value is -1.08%.
Take `CC1CCc2c(sc(NC(=O)C(=O)NCc3ccco3)c2C#N)C1` (stereo not shown): the “hERG current change (%, negative = inhibition) at 10uM” value is -66.3%.
As for `CN1C(=O)C(C2c3ccccc3C(=O)N2Cc2ccccc2)C(=O)N(C)C1=O` (stereo not shown), the “hERG current change (%, negative = inhibition) at 10uM” value is recorded as 3.38%.
As to `Cl.c1ccc(OCCOCCN2CCc3ccccc3C2)cc1`, the “hERG current change (%, negative = inhibition) at 10uM” value is -42.8%.
Next, `O=S1(=O)CCN=C2SC3=C(CCCC3)N21`: 1.25%.
For the molecule `O=C1NN(c2ccc(Br)cc2)C(=O)/C1=C\c1ccc(O)cc1O`, the “hERG current change (%, negative = inhibition) at 10uM” value is 30.2%.
Next, `CCN(CC)CC(C)CNC(=O)C1(O)c2ccccc2NC(=O)N1c1ccc(Cl)c(Cl)c1` (stereo not shown): 3.31%.
Next, `COc1ccc2c(c1)c(C(=O)CN1CCN(C)CC1)c(C)n2Cc1ccccc1`: -35%.
Next, `C=CCn1c(SCC(=O)Nc2cc(C)cc(C)c2)nnc1-c1cnccn1`: -29.6%.
As to `O=C(Nc1ccc(S(=O)(=O)NCc2ccco2)cc1)c1ccc2ccccc2n1`, the “hERG current change (%, negative = inhibition) at 10uM” value is -0.235%.
Take `COc1ccc2c(=O)c3c(=O)n(Cc4ccco4)c(-c4ccc(C)cc4)nc3oc2c1`: the “hERG current change (%, negative = inhibition) at 10uM” value is reported as -53.3%.
Next, `Nc1nc2ccccc2n1CCOc1ccc(Br)cc1`: -61.2%; `CN1CCN(/N=C/c2cccc(Cl)c2Cl)CC1.Cl`: 6.09%.
Regarding `CN(Cc1ccccc1)S(=O)(=O)c1ccc(OCC(=O)NCc2ccncc2)cc1`, the “hERG current change (%, negative = inhibition) at 10uM” value is recorded as -53.6%.
With `O=C(CN1C(=O)S/C(=C\c2ccccc2)C1=O)Nc1cc([N+](=O)[O-])ccc1O`, the “hERG current change (%, negative = inhibition) at 10uM” value is 6.11%.
In the case of `CC1CC(C)CN(S(=O)(=O)c2cccc3nsnc23)C1` (stereo not shown), the “hERG current change (%, negative = inhibition) at 10uM” value is listed as 4.61%.
With `Cc1ccc(NC(=O)C2CCN(S(C)(=O)=O)CC2)cc1C`, the “hERG current change (%, negative = inhibition) at 10uM” value is recorded as 3.29%.
Next, `O=C(c1cccc(Cl)c1)N1CCN(C(=O)c2ccco2)CC1`: -8.43%; `C/C=C/c1ccc(OCCCNC)c(OC)c1.O=C(O)C(=O)O`: -44.6%; `CC1CCC(NC(=O)C2CC(=O)N(c3ccc4c(c3)OCCO4)C2)CC1` (stereo not shown): 8.92%.
Regarding `O=C(O)CC1S/C(=N\N=C/c2ccccc2)N(c2ccc(O)cc2)C1=O` (stereo not shown), the “hERG current change (%, negative = inhibition) at 10uM” value is 13.4%.
Next, `COc1ccc(OC)c(/C=N/NC(=O)CCN2CCN(C(c3ccccc3)c3ccccc3)CC2)c1`: -2.39%; `Cn1c(CSc2nc3ccccc3s2)nnc1SCC(=O)NCc1cccnc1`: -5.4%; `Br.CCn1c(=N)n(CC(=O)c2ccc(OC)cc2)c2ccccc21`: -18.6%.
`O=[N+]([O-])c1ccc(S(=O)(=O)NCCc2cn3ccccc3n2)cc1`: the “hERG current change (%, negative = inhibition) at 10uM” value is -40.6%.
Next, `CCOc1cc(/C=C2\SC(=S)N(NS(=O)(=O)c3ccccc3)C2=O)ccc1O`: 8.33%; `COc1ccc(OC)c(S(=O)(=O)N(C)CC(=O)N2CCc3ccccc3C2)c1`: -35.1%; `Cc1ccc(/C=N/NC(=O)CN2CCN(S(=O)(=O)c3ccc(Br)cc3)CC2)s1`: -58.9%.
Regarding `Cc1cccc2cc(COC(=O)C(C)C)c(=O)[nH]c12`, the “hERG current change (%, negative = inhibition) at 10uM” value is reported as -69.3%.
Regarding `COc1ccc(N2CCN(CC(O)COc3c(OC)cccc3OC)CC2)cc1.Cl` (stereo not shown), the “hERG current change (%, negative = inhibition) at 10uM” value is -35.3%.
As for `CC1CCN(CC(O)COc2ccc(-c3ccccc3)cc2)CC1.Cl` (stereo not shown), the “hERG current change (%, negative = inhibition) at 10uM” value is listed as -81%.
With `C/C(=N/NC(=O)CC(=O)N/N=C(\C)c1ccc([N+](=O)[O-])cc1)c1ccc([N+](=O)[O-])cc1`, the “hERG current change (%, negative = inhibition) at 10uM” value is -28.8%.
For the molecule `O=C(NCCO)c1ccc(Oc2ccc(C(F)(F)F)cc2[N+](=O)[O-])cc1`, the “hERG current change (%, negative = inhibition) at 10uM” value came out at -0.131%.
Take `CCN1CCN(c2c(Cl)cccc2NC(=O)c2ccco2)CC1`: the “hERG current change (%, negative = inhibition) at 10uM” value is on record as -73.4%.
Turning to `COc1ccc(NC(=O)c2cc(Cl)ccc2NC(=O)c2ccco2)c(OC)c1`, the “hERG current change (%, negative = inhibition) at 10uM” value is recorded as -85.2%.
Regarding `COC(=O)c1cc(NS(=O)(=O)c2cccc(Cl)c2)ccc1N1CCOCC1`, the “hERG current change (%, negative = inhibition) at 10uM” value was 2.66%.
Next, `CCOC(=O)/C=C1\CN(Cc2cc(OC)c(OC)c(OC)c2)S(=O)(=O)c2ccc(C(F)(F)F)cc21`: -11.3%; `O=C(c1ccc2nc(N3CCOCC3)sc2c1)N1CCCC1`: -10.8%.
As to `O=C1CN(C(=O)CN2CCCCC2)C(c2ccccc2)c2cc(Br)ccc2N1` (stereo not shown), the “hERG current change (%, negative = inhibition) at 10uM” value was -66.5%.
Regarding `O=[N+]([O-])c1c(Nc2ccccn2)cc(Cl)c2nonc12`, the “hERG current change (%, negative = inhibition) at 10uM” value is 9.59%.
Regarding `COc1ccc(C(=O)NC2CCN(CC(=O)NC3CCCCC3)CC2)cc1`, the “hERG current change (%, negative = inhibition) at 10uM” value is listed as -17.3%.
Next, `CCC1=Nc2cc(C(=O)NCc3ccco3)ccc2Sc2ccc(C)cc21`: -0.612%; `CCCCCc1n[nH]c2c1CCCC2`: 15.6%; `Cc1ccc(C(=O)N(C)Cc2ccccc2)cc1S(=O)(=O)N1CCOCC1`: -12.8%.
Consider `CCOCCCNc1ncnc2c1nc1n2CCCC1`, for which the “hERG current change (%, negative = inhibition) at 10uM” value is on record as 17.2%.
`COc1ccc(CCC(=O)OCC(=O)c2c(N)n(CC(C)C)c(=O)n(C)c2=O)cc1`: the “hERG current change (%, negative = inhibition) at 10uM” value is -33.4%.
Next, `CCOC(=O)Cn1c(=N)n(CCOc2cccc(C)c2)c2ccccc21.Cl`: -62.2%; `COc1cccc(CCNCc2cccc(C(F)(F)F)c2)c1.O=C(O)C(=O)O`: -3.46%.

Source of the values: paper PMC4336329 (PLoS ONE, 2015).
